Screening results: PubChem, Broad Institute
T cruzi growth-1 – T. cruzi proliferation inhibition. T. cruzi beta-gal in NIH3T3, GalScreen luminescence, 90 h. inhibition, % at 8.34 µM. 77,000 compounds, 5.9% hits. AID 624255;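 active means mean inhibition above about 93%, with at least 55% of replicates each passing it, limit read from the data, passing the limit was not always enough; inconclusive means only one of those two conditions holds; inactive means neither condition holds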
Pf Dd2 inh – inhibitors of Plasmodium falciparum Dd2 growth; P. falciparum Dd2 growth, SYBR Green, 72 h; hits give low values; activity change, % at 10 µM; 94,000 compounds, 2.3% hits; AID 1159554; in the data active means activity change below about -80%; inconclusive means no clear call, values can overlap the other calls
C diff growth – blocks growth of Clostridium difficile | Clostridium difficile clinical isolate growth, OD600, 24 h; hits give low values | growth activity, negative = inhibition, % at 16 µg/mL (by protocol) | 86,000 compounds, 0.25% hits | AID 1259249;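 active means mean growth activity at or below -80% and every replicate also at or below -80%; inconclusive means mean at or below -80% but some replicate above -80%; inactive means mean growth activity above -80%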
T cruzi growth-2 – inhibitors of T. cruzi proliferation; T. cruzi beta-gal in NIH3T3, GalScreen luminescence, 90 h; shares compounds with T cruzi growth-1; 5,600 compounds, 72% hits; inhibition, % at 8.35 µM;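 active means mean replicate inhibition above about 95% and at least 55% of replicates individually reaching it, limit read from the data; inconclusive means only one of the two criteria is met; inactive means neither criterion is met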
T cruzi growth-3 – blocks T. cruzi growth in NIH3T3 host cells. shares compounds with T cruzi growth-1. T. cruzi beta-gal in NIH3T3, GalScreen luminescence, 90 h. inhibition, % at 2.09 µM. 5,600 compounds, 21% hits. AID 651740;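 active means mean inhibition above about 95%, with at least 55% of replicates also reaching it, limit read from the data; inconclusive means meets just one of the two conditions; inactive means meets neither condition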
3T3 cytotox – NIH/3T3 (mouse) viability loss. cytotoxicity (signal decrease), % at 8.35 µM. shares compounds with T cruzi growth-1. NIH/3T3 viability, CellTiter-Glo ATP luminescence, 90 h. AID 651742. 5,600 compounds, 14% hits;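 active means mean signal decrease across replicates above about 35% based on untreated-well scatter, with enough replicates individually passing, limit read from the data; inconclusive means no rule stated though some were filed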
3T3 cytotox 2 – NIH/3T3 (mouse) viability loss. shares compounds with T cruzi growth-1. NIH/3T3 viability, CellTiter-Glo ATP luminescence, 90 h. inhibition, % at 24.9 µM. 5,600 compounds, 56% hits;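 active means mean loss of cell viability signal at or above a set limit, and enough replicates individually reaching it; inconclusive means meets only the mean limit or only the replicate share; inactive means meets neither condition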
Each line names hits and unclear results; the compound was inactive in the other large screens (follow-up assays come after a bar, where shown). Rows were chosen to be rich in hits. Some 6.8% of all compounds tested hit in one or more screens of this group.

CO[C@@H]1CN(C)C(=O)c2cc(NC(=O)c3ccc(F)cc3)ccc2OC[C@H](C)N(C(C)=O)C[C@H]1C	none
C[C@@H]1CN([C@H](C)CO)S(=O)(=O)c2ccc(C#CC3CC3)cc2O[C@H]1CN(C)Cc1ccccc1	T cruzi growth-1 127 | T cruzi growth-2 95 | T cruzi growth-3 inactive | 3T3 cytotox inconclusive | 3T3 cytotox 2 105
CC=Cc1ccc2n(c1=O)C[C@@H]1[C@@H](CO)[C@H](C(=O)N(C)C)N(CCC(F)(F)F)[C@H]21 (mixture of isomers)	none (no result: Pf Dd2 inh)
CCCC#Cc1ccc2c(c1)O[C@@H](CN(C)C(=O)c1ccccc1)[C@@H](C)CN([C@@H](C)CO)S2(=O)=O	none
COc1ccc2c3c([nH]c2c1)[C@H](CO)N(C(=O)Nc1ccc(F)cc1)CC31CCN(S(=O)(=O)c2cccs2)CC1	none (no result: T cruzi growth-1)
CO[C@@H]1CN(C)C(=O)c2ccc(NC(=O)c3ccc(Oc4ccccc4)cc3)cc2OC[C@@H](C)N(C(C)=O)C[C@H]1C	none (no result: Pf Dd2 inh, C diff growth)
C[C@H]1CCCCO[C@@H](CN(C)C(=O)Nc2ccc(F)cc2)[C@@H](C)CN([C@@H](C)CO)C(=O)c2cc(NC(=O)Cc3ccccc3)ccc2O1	T cruzi growth-1 113.2 | T cruzi growth-2 inactive | T cruzi growth-3 inactive | 3T3 cytotox inactive | 3T3 cytotox 2 inactive
CO[C@@H]1CN(C)C(=O)c2ccc(NS(C)(=O)=O)cc2OC[C@@H](C)N(CC2CCOCC2)C[C@@H]1C	none (no result: C diff growth)
CC(C)NC(=O)N(C)C[C@H]1Oc2cc(C#Cc3ccccn3)ccc2S(=O)(=O)N([C@H](C)CO)C[C@H]1C	T cruzi growth-1 111 | T cruzi growth-2 99 | T cruzi growth-3 inactive | 3T3 cytotox inactive | 3T3 cytotox 2 40
C[C@@H]1CN([C@H](C)CO)C(=O)c2cccc(NS(=O)(=O)c3ccc(Cl)cc3)c2O[C@@H]1CN(C)Cc1ccc(-c2ccccc2)cc1	none
O=C(C[C@@H]1CC[C@H]2[C@@H](COC[C@H](O)CN2Cc2cccc(F)c2)O1)NCc1cccc(F)c1	none (no result: C diff growth)
Cc1ccc(S(=O)(=O)Nc2ccc3c(c2)C(=O)N([C@H](C)CO)C[C@@H](C)[C@@H](CN(C)S(=O)(=O)c2ccc(F)cc2)OCCCC[C@@H](C)O3)cc1	none (no result: T cruzi growth-1)
CCCNC(=O)N1[C@H](CO)[C@H](c2ccc(C3=CCCC3)cc2)[C@@H]1CNC(C)=O	none
O=C(O)C[C@H]1CC[C@H](NC(=O)Nc2cc(F)ccc2F)[C@@H](CO)O1	none (no result: T cruzi growth-1)
CO[C@H]1CN(C)C(=O)c2cc(NC(=O)c3ccccc3F)ccc2OC[C@@H](C)N(C(=O)c2ccccc2F)C[C@H]1C	none (no result: C diff growth)
CO[C@H]1CN(C)C(=O)c2cc(NS(C)(=O)=O)ccc2OC[C@H](C)N(C(=O)CC2CC2)C[C@H]1C	none
CCCNC(=O)C[C@H]1CC[C@H]2[C@@H](COC[C@H](O)CN2C(=O)Nc2ccccc2OC)O1	T cruzi growth-1 117 (no result: C diff growth) | T cruzi growth-2 97 | T cruzi growth-3 inactive | 3T3 cytotox inactive | 3T3 cytotox 2 inactive
Cc1ccc(-c2ccc3c(c2)O[C@@H](CN(C)Cc2ccncc2)[C@@H](C)CN([C@H](C)CO)S3(=O)=O)cc1	T cruzi growth-1 123 | T cruzi growth-2 97 | T cruzi growth-3 101 | 3T3 cytotox inactive | 3T3 cytotox 2 94
C[C@H](CO)N1C[C@H](C)[C@H](CN(C)S(=O)(=O)c2ccc(F)cc2)Oc2ncc(C#Cc3ccc(F)cc3)cc2C1=O	T cruzi growth-1 113 (no result: C diff growth) | T cruzi growth-2 108 | T cruzi growth-3 inactive | 3T3 cytotox inactive | 3T3 cytotox 2 36
O=C(c1ccccc1F)N1C[C@@H]2O[C@H](CNS(=O)(=O)c3ccccc3)CC[C@@H]21	none (no result: T cruzi growth-1)
C[C@@H]1CN([C@H](C)CO)C(=O)c2cc(NS(=O)(=O)c3ccccc3)ccc2O[C@@H](C)CCCCO[C@H]1CN(C)S(=O)(=O)c1ccccc1	none (no result: C diff growth)
CCCNC(=O)N1[C@@H](C#N)[C@H](c2ccc(C#Cc3cccc(F)c3)cc2)[C@@H]1CO	T cruzi growth-1 inconclusive | T cruzi growth-2 99 | T cruzi growth-3 inactive | 3T3 cytotox inactive | 3T3 cytotox 2 inconclusive
Cc1cccc(-c2ccc([C@H]3[C@H](CO)N4CCCCN(CCC(F)(F)F)C[C@@H]34)cc2)c1	T cruzi growth-1 107.8 | T cruzi growth-2 inconclusive | T cruzi growth-3 inactive | 3T3 cytotox inactive | 3T3 cytotox 2 103.9
CN1CCN(C(=O)c2cc3c(c(-c4cccc(-c5ccc(C(=O)N(C)C)cc5)c4)n2)[C@H](CCO)N([S@@](=O)C(C)(C)C)C3)CC1	none (no result: C diff growth)
O=C(C[C@@H]1CC[C@@H]2[C@H](COC[C@@H](O)CN2S(=O)(=O)c2cccc(Cl)c2)O1)Nc1ccc(-c2ccccc2)cc1	T cruzi growth-1 108 | T cruzi growth-2 98 | T cruzi growth-3 inconclusive | 3T3 cytotox inactive | 3T3 cytotox 2 70
Cc1cccc(-c2ccc([C@H]3[C@@H](CO)N4CCCCN(CCC(F)(F)F)C[C@@H]34)cc2)c1	T cruzi growth-1 inconclusive | T cruzi growth-2 inactive | T cruzi growth-3 inactive | 3T3 cytotox 44.9 | 3T3 cytotox 2 105.2
CC(=O)N1CCCCN2[C@H](C1)[C@H](c1ccc(C#Cc3ccccc3F)cc1)[C@@H]2CO	none
COc1ccc(NC(=O)N(C)C[C@H]2Oc3c(NS(=O)(=O)c4cccs4)cccc3C(=O)N([C@@H](C)CO)C[C@H]2C)cc1	none
CC(=O)NC[C@H]1[C@H](c2ccc(C3=CCCC3)cc2)[C@H](CO)N1C(=O)NC(C)C	none
C[C@@H]1CN([C@@H](C)CO)S(=O)(=O)c2ccc(C3=CCCCC3)cc2O[C@@H]1CN(C)S(=O)(=O)c1ccc(F)cc1	T cruzi growth-1 120 | T cruzi growth-2 98 | T cruzi growth-3 inactive | 3T3 cytotox inactive | 3T3 cytotox 2 75
C[C@H](CO)N1C[C@H](C)[C@H](CN(C)C)Oc2cc(-c3ccncc3)ccc2S1(=O)=O	none
O=C(NC1CCC1)[C@H]1[C@H](CO)[C@H]2Cn3c(ccc(/C=C/c4ccccc4)c3=O)[C@H]2N1Cc1ccncc1	none
C[C@@H]1CN([C@H](C)CO)S(=O)(=O)c2ccc(Br)cc2O[C@H]1CN(C)C(=O)Nc1ccc(F)cc1	none
C[C@@H]1CN([C@H](C)CO)S(=O)(=O)c2ccc(Br)cc2O[C@@H]1CN(C)C(=O)C1CC1	none (no result: T cruzi growth-1)
C[C@H]1CN([C@@H](C)CO)S(=O)(=O)c2ccc(C#CC3CCCCC3)cc2O[C@@H]1CN(C)Cc1cccnc1	none (no result: C diff growth)
